These results are taken from PubChem BioAssay.

Activity calls are given as the source filed them. Unless noted, how the calls were made is not given here.

Assay [1] in a line: resazurin metabolic signal in HepG2 cells – cell-based, resazurin fluorescence, 24 h, PK04 Diversity Set, profiling panel (AID 1172). Further: test concentration not given here. Particulars: HepG2 viability, higher = more signal.
Assay [2] in a line: budding yeast growth changes without added modifier – OD600, strain BY4716, 24 h, basal condition, primary screen (AID 1173). Particulars: S. cerevisiae BY4716 growth, OD600, 24 h; higher = more signal, called active from +8 up or from −8 down.
The nature of assay [3]: viability profiling in MM1S myeloma cells – cell-based, resazurin fluorescence, basal, 24 h, PK04 Diversity Set, profiling panel (AID 1174).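 Further: MM1S multiple myeloma cell line; test concentration not given here.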 Particulars: higher = more signal, called active from +8 up or from −8 down.
Assay [4] has as its target Dihydroorotate dehydrogenase (quinone), mitochondrial (Plasmodium falciparum (isolate 3D7)) (UniProt Q08210). Kind of assay: inhibition of P. falciparum DHODH – biochemical, C-terminal His tag, absorbance 600 nm, primary screen (AID 1175).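 Further: recombinant parasite enzyme with a five histidine tag at its C terminus; test concentration not given here.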 Particulars: PfDHODH enzyme, DCIP absorbance 600 nm; higher = more signal, called active from +8 up or from −8 down.
The nature of assay [5]: inhibition of PAO1 biofilm formation – strain PAO1, LB-PBS medium, absorbance 600 nm, primary screen (AID 1176). Further: test concentration not given here. Particulars: P. aeruginosa PAO1 growth/biofilm, A600, 12 h; higher = more signal.
Assay [6] is described as follows: growth modulation of vineyard yeast isolate – strain RM11-1a, OD600, basal, 24 h, primary screen (AID 1177).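 Further: cultures grown under basal conditions with no added stressor; test concentration not given here.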 Particulars: S. cerevisiae RM11-1a growth, OD600, 24 h; higher = more signal, called active from +8 up or from −8 down.
A short description of assay [7]: growth of efflux-deficient E. coli DRC39 – strain DRC39, OD650, 24 h, E. coli filamentation inducers, primary screen (AID 1178).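 Further: growth measured as culture turbidity by optical density at 650 nm; test concentration not given here.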 The following applies: E. coli DRC39 acrAB, higher = more signal, called active from +8 up or from −8 down.
Assay [8] can be described thus: growth of efflux-deficient E. coli DRC39 – strain DRC39, OD650, 48 h, E. coli filamentation inducers, primary screen (AID 1179).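 Further: screen aims at cell division blockers that make cells filament.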 Particulars: E. coli DRC39 delta-acrAB growth, higher = more signal, called active from +8 up or from −8 down.
Assay [9] can be described thus: viability profiling in RPMI8226 myeloma cells – cell-based, resazurin fluorescence, basal, 24 h, PK04 Diversity Set, profiling panel (AID 1180).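 Further: RPMI8826 multiple myeloma cell line at 5000 cells per well; test concentration not given here.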 The following applies: higher = more signal.
The target in assay [10] is E3 ubiquitin-protein ligase XIAP (Homo sapiens) (UniProt P98170). Put plainly: small molecules binding XIAP protein – biophysical, small-molecule microarray, fluorescence 635 nm, primary screen (AID 1181).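 Further: score merges 667 nm emission and signal to noise over triplicate slides.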 The following applies: higher = more signal.
E3 ubiquitin-protein ligase XIAP (Homo sapiens), sequence (P98170 whole entry, looked up): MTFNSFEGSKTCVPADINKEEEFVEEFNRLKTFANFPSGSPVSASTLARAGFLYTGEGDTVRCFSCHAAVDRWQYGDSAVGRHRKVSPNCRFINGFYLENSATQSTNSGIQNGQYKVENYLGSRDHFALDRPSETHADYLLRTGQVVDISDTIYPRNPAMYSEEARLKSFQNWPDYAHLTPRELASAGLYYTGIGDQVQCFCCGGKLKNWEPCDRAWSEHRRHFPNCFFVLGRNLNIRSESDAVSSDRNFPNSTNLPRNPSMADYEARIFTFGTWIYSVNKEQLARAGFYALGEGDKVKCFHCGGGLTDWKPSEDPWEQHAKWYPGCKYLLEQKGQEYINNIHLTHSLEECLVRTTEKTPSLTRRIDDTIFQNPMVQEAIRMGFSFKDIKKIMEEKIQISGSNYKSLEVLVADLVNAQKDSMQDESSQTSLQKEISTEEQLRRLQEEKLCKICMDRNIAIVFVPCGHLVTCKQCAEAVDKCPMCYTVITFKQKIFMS

Dihydroorotate dehydrogenase (quinone), mitochondrial (Plasmodium falciparum (isolate 3D7)), sequence (Q08210 whole entry, looked up): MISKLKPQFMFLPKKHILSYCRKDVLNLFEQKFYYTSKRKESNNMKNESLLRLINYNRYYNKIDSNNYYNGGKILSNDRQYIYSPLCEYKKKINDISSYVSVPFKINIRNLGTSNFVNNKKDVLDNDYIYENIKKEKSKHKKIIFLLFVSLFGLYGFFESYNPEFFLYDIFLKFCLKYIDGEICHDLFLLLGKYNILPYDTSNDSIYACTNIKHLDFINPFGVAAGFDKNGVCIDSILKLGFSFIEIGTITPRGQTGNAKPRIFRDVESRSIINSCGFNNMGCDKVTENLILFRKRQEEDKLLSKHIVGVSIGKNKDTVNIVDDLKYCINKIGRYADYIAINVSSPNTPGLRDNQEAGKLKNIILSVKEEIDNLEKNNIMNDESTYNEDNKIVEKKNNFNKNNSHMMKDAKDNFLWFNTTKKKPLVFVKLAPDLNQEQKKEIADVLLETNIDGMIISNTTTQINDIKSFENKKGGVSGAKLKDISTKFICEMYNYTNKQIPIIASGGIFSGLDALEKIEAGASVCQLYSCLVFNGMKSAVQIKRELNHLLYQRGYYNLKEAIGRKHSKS

Turning to `CO[C@H]1COC(=O)[C@@H](C)COC(=O)[C@@H](OCc2ccccc2)C=C[C@@H]1C`, the z-score in assay [1] was 0.409; in assay [2], -0.471 (inactive); in assay [3], 0.687 (inactive); in [5], -0.601 (inactive); in [6], 1.14 (inactive); in [7], 0.334 (inactive). The z-score is -0.183 (inactive) in assay [8] and 0.681 in [9]. The composite z-score is 0.976 (inactive) in assay [4] and 0.131 in assay [10].
For the compound `C[C@@H](c1ccccc1)N1C(=O)[C@H]2[C@H]3[C@H](O)[C@H](O)CC(=NO[C@@H]4O[C@H](CO)[C@@H](O)[C@H](O)[C@H]4O)[C@H]3CC[C@H]2C1=O`, the z-score in assay [1] is -0.495; in assay [2] it was 0.561 (inactive); in assay [3] it was 0.174 (inactive); in assay [5] it was 0.389 (inactive); in assay [6] it was 0.0857 (inactive); in assay [7], -0.837 (inactive). The values for the z-score in [8] and in [9] were 0.11 (inactive) and 0.577, respectively. The composite z-score in [4] was -0.28 (inactive); in assay [10], 0.057.
For `CC(C)=CCCC(C)=CCON=C1C[C@@H](O)[C@@H](O)[C@@H]2[C@@H]3C(=O)N(c4ccc(F)cc4F)C(=O)[C@@H]3CC[C@H]12`, the z-score in [1] is 0.844; in assay [2] it was -2.97 (inactive); in assay [3], 0.257 (inactive); in assay [5], 0.671 (inactive); in assay [6] it was -0.777 (inactive); in assay [7], 0.375 (inactive). Also, the figures for the z-score in assay [8] and in assay [9] were 0.438 (inactive) and 1.32, respectively. Moreover, the composite z-score was -1.42 (inactive) in [4] and -0.0939 in assay [10].
Take `CCOC(=O)NN=C1C[C@@H](O)[C@@H](O)[C@@H]2[C@@H]3C(=O)N([C@@H](C)c4ccccc4)C(=O)[C@@H]3CC[C@H]12`: the z-score in assay [1] is 0.384; in assay [2] it was 0.448 (inactive); in [3], -0.495 (inactive); in [5] it was 0.0942 (inactive); in assay [6] it was -0.362 (inactive); in [7] it was -0.212 (inactive). The z-score is -0.102 (inactive) in assay [8] and 0.331 in [9]. The composite z-score is -0.309 (inactive) in assay [4] and -0.0076 in assay [10].
For `CC[C@@H](c1ccccc1)n1c(=O)n2n(c1=O)[C@H]1[C@H](O)[C@@H]3O[C@@H]3C(=O)[C@H]1CC2`, the z-score in assay [1] is -0.797; in assay [2], -1.57 (inactive); in [3], -2.15 (inactive); in assay [5], -0.626 (inactive); in assay [6], -0.552 (inactive); in [7], 0.285 (inactive). Further, the z-score is 0.216 (inactive) in assay [8] and -2.04 in assay [9]. The composite z-score in [4] was 0.807 (inactive); in [10], 0.0641.
`COCCNC(=O)OCC1CCCC2(CC(OC(=O)NCc3ccc4c(c3)OCO4)CC(CCC(=O)N[C@@H](C)C(=O)OC)O2)O1` (stereo not given in full): the z-score in assay [1] was 0.752; in assay [2], -0.433 (inactive); in assay [3], -0.0741 (inactive); in [5], -0.282 (inactive); in assay [6], 0.715 (inactive); in assay [7] it was 0.311 (inactive). Further, the z-score in assay [8] was -0.49 (inactive); in assay [9], 0.528. Also, the results for the composite z-score in [4] and in [10] were 0.209 (inactive) and -0.173, respectively.
As to `CC(CCN1CCCCc2nc(C)c(C)cc21)=NOC[C@@H](C)[C@H](OCc1ccccc1)C(C)C`, the z-score in assay [1] was -0.345; in assay [2], -2.36 (inactive); in assay [3], -0.13 (inactive); in [5], 0.147 (inactive); in [6] it was -2.61 (inactive); in assay [7], -1.22 (inactive). The z-score in [8] is 0.0039 (inactive); in assay [9], 0.0342. The composite z-score in assay [4] is -1.46 (inactive); in [10], 0.0153.
On to `CCOC(=O)[C@H](CC(C)C)NC(=O)CCC1CC(OC(=O)NCc2cccc3ccccc23)CC2(CCCC(COC(=O)NCCOC)O2)O1` (stereo not given in full), for which the z-score in assay [1] was -0.0621; in assay [2], -2.14 (inactive); in [3], 1.35 (inactive); in [5], 0.226 (inactive); in assay [6] it was -1.73 (inactive); in assay [7] it was 0.521 (inactive). For the same compound, the z-score was -0.0291 (inactive) in assay [8] and 0.986 in [9]. Further, the values for the composite z-score in assay [4] and in assay [10] were -0.531 (inactive) and 0.0589, respectively.
Consider `CCOC(=O)[C@H](CC(C)C)NC(=O)CCC1CC(OC(=O)NCCc2ccc(F)cc2)CC2(CCCC(COC(=O)NCCc3ccc(Cl)cc3)O2)O1` (stereo not given in full), for which the z-score in assay [1] is 0.182; in [2], 0.0981 (inactive); in assay [3] it was -0.0687 (inactive); in [5], 0.213 (inactive); in assay [6], -0.596 (inactive); in assay [7], -0.0646 (inactive). Further, the figures for the z-score in assay [8] and in assay [9] were -0.617 (inactive) and 0.48, respectively. The composite z-score in [4] was -0.188 (inactive); in assay [10] it was -0.247.
Take `Cc1cc2c(nc1C)CCCN2CC(O)CN1CCCc2nc(C)c(C)cc21`: the z-score was 0.269 in assay [1]; 0.0477 (inactive) in assay [2]; -0.644 (inactive) in assay [3]; 0.979 (inactive) in assay [5]; 0.255 (inactive) in [6]; -0.494 (inactive) in [7]. For the same compound, the z-score in assay [8] was -0.242 (inactive); in assay [9], 0.399. Also, the results for the composite z-score in assay [4] and in assay [10] were 0.0382 (inactive) and 1.12, respectively.
Consider `CCC(=O)[C@@]1(O)C(=O)N2C(=C3C(=O)OCC[C@@H]31)N(Cc1ccccc1)C(C)=C(C(=O)OC)[C@H]2c1ccccc1`, for which the z-score in assay [1] is -0.207; in [2], -0.235 (inactive); in assay [3], 0.327 (inactive); in [5], 0.936 (inactive); in assay [6], 0.273 (inactive); in assay [7], 0.533 (inactive). For the same compound, the figures for the z-score in assay [8] and in assay [9] were -0.247 (inactive) and -0.557, respectively. Moreover, the values for the composite z-score in assay [4] and in assay [10] were -1.41 (inactive) and -0.175, respectively.
In the case of `CC(C)CON=C1C[C@@H](O)[C@@H](O)[C@@H]2[C@@H]3C(=O)N(Cc4ccc5c(c4)OCO5)C(=O)[C@@H]3CC[C@H]12`, the z-score in assay [1] was 0.259; in assay [2] it was 0.151 (inactive); in assay [3], -0.146 (inactive); in [5] it was -0.626 (inactive); in [6], 0.812 (inactive); in assay [7], 0.0036 (inactive). Besides, the z-score in assay [8] is -0.0961 (inactive); in assay [9], -0.0651. Moreover, the composite z-score is 0.834 (inactive) in assay [4] and -0.184 in assay [10].
